Source: PubChem BioAssay AID1159580 (chemical genetic matrix, 2015)
The whole screen tested about 5,500 compounds, of which about 2,000 (36%) were called active. Inconclusive results (about 18%) are left out. Cut-off read from the data, not from the text of the source: active = normalized growth mostly below about 0.91 (no sharp cut-off); inconclusive = no clear call, values can overlap the other calls; inactive = mostly above about 0.92. The list shows a part of the results.

Experiment: chemical genetic growth profiling, strain panel (AID 1159580);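 note: tested at 20 µM; growth read once vehicle control cultures reached saturation at 30 °C; 1 = growth at the plate median or of vehicle wells; lower values mean less growth of the strain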
Conditions: growth OD
[1] = S. cerevisiae deletion strains, locus YAL013W, strain DEP1, stronger effect = lower value
[2] = S. cerevisiae deletion strains, locus YBR229C, strain ROT2, stronger effect = lower value
[3] = S. cerevisiae deletion strains, locus YDL101C, strain DUN1, stronger effect = lower value
[4] = S. cerevisiae deletion strains, locus YDR150W, strain NUM1, stronger effect = lower value
[5] = S. cerevisiae deletion strains, locus YEL061C, strain CIN8, stronger effect = lower value
[6] = S. cerevisiae deletion strains, locus YGR078C, strain PAC10, stronger effect = lower value
[7] = S. cerevisiae deletion strains, locus YHR030C, strain SLT2, stronger effect = lower value
[8] = S. cerevisiae deletion strains, locus YHR087W, strain rtc3, stronger effect = lower value
[9] = S. cerevisiae deletion strains, locus YJL187C, strain SWE1, stronger effect = lower value
[10] = S. cerevisiae deletion strains, locus YJR043C, strain POL32, stronger effect = lower value
[11] = S. cerevisiae deletion strains, locus YJR075W, strain HOC1, stronger effect = lower value
[12] = S. cerevisiae deletion strains, locus YLR039C, strain RIC1, stronger effect = lower value
[13] = S. cerevisiae deletion strains, locus YLR058C, strain SHM2 (second series), stronger effect = lower value
[14] = S. cerevisiae deletion strains, locus YLR085C, strain ARP6, stronger effect = lower value
[15] = S. cerevisiae deletion strains, locus YLR262C, strain YPT6, stronger effect = lower value
[16] = S. cerevisiae deletion strains, locus YML094W, strain GIM5, stronger effect = lower value
[17] = S. cerevisiae deletion strains, locus YMR219W, strain ESC1, stronger effect = lower value
[18] = S. cerevisiae deletion strains, locus YMR263W, strain SAP30, stronger effect = lower value
[19] = S. cerevisiae deletion strains, locus YNL153C, strain GIM3, stronger effect = lower value
[20] = S. cerevisiae deletion strains, locus YNL298W, strain CLA4 (second series), stronger effect = lower value
[21] = S. cerevisiae deletion strains, locus YNL322C, strain KRE1, stronger effect = lower value
[22] = S. cerevisiae deletion strains, locus YNR030W, strain Alg12, stronger effect = lower value
[23] = S. cerevisiae deletion strains, locus YPL055C, strain LGE1, stronger effect = lower value
[24] = S. cerevisiae deletion strains, locus YPL241C, strain CIN2, stronger effect = lower value
[25] = S. cerevisiae deletion strains, locus YPR135W, strain CTF4, stronger effect = lower value

Measured: normalized growth

O=C1CCCc2c1c1ccccc1n2Cc1ccccc1
inactive: [1] 0.99 | [2] 0.978 | [3] 0.974 | S. cerevisiae deletion strains, locus YDL134C, strain PPH21, stronger effect = lower value 0.989 | [4] 0.893 | [5] 0.961 | [6] 0.972 | [7] 0.712 | [8] 0.965 | [9] 0.992 | [10] 0.996 | [11] 0.98 | [13] 0.997 | [14] 0.889 | [16] 0.91 | [17] 0.975 | [18] 0.94 | S. cerevisiae deletion strains, locus YMR307W, strain GAS1, stronger effect = lower value 0.973 | [19] 0.98 | [20] 0.95 | [21] 0.974 | [22] 0.951 | [23] 0.933 | [24] 0.987 | [25] 0.839 | S. cerevisiae strains, strain wild type, stronger effect = lower value 0.974
active: [12] 0.753 | [15] 0.75

CN1CCc2ccccc2Cc2[nH]c3ccccc3c2CC1
inactive: [1] 1.01 | S. cerevisiae deletion strains, locus YAL040C, strain CLN3, stronger effect = lower value 1.04 | S. cerevisiae deletion strains, locus YCL061C, strain MRC1 (second series), stronger effect = lower value 1.01 | [4] 1.01 | S. cerevisiae deletion strains, locus YDR363W, strain ESC2, stronger effect = lower value 0.97 | S. cerevisiae deletion strains, locus YER002W, strain NOP16, stronger effect = lower value 0.996 | [6] 0.994 | S. cerevisiae deletion strains, locus YNL128W, strain TEP1, stronger effect = lower value 1.01 | [19] 1.03 | S. cerevisiae deletion strains, locus YNL175C, strain NOP13, stronger effect = lower value 1.01 | S. cerevisiae deletion strains, locus YNL197C, strain WHI3, stronger effect = lower value 1.01 | S. cerevisiae deletion strains, locus YNL224C, strain SQS1, stronger effect = lower value 0.996 | [21] 1.02 | S. cerevisiae deletion strains, locus YOR083W, strain WHI5 (second series), stronger effect = lower value 0.998 | [23] 1.01 | [24] 1.01

O=C1CCCc2c1nc(-c1ccccc1)n2O
inactive: [1] 1 | [2] 1 | [3] 1.03 | [4] 0.966 | [5] 1.05 | [6] 1 | [7] 1.05 | [8] 0.999 | [9] 1.02 | [10] 0.995 | [11] 1.01 | S. cerevisiae deletion strains, locus YKL190W, strain CNB1, stronger effect = lower value 1 | [12] 1.04 | [13] 1.03 | [14] 0.998 | [15] 1.06 | [16] 1.01 | [17] 1.01 | [18] 0.999 | [19] 1.03 | [20] 0.993 | [21] 1.01 | [22] 1.01 | S. cerevisiae deletion strains, locus YOL006C, strain TOP1, stronger effect = lower value 0.999 | [23] 0.905 | [24] 1.02 | [25] 1
